Experimental data taken from PubChem BioAssay AID504652 (National Center for Advancing Translational Sciences (NCATS), 2011).
In all, about 360,000 compounds went through this assay and about 11,000 (3.1%) were called active. The sample holds actives, similar compounds and a random draw of the others, so the mix is not that of the screen. Values without a mark were called inactive. Rule as the data show it: active = activity change below about -30%; inactive = the rest.

Biological target: D(1A) dopamine receptor (Homo sapiens) (UniProt P21728)
Assay: Antagonist of Human D 1 Dopamine Receptor: qHTS
Details: HEK293 TREx D1 cells, calcium flux, dopamine EC80; at 10 µM; active compounds read low
Method in brief: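 Inducible Hek293 Trex D1 cells (tetracycline, overnight, 30 C). Calcium dye 30–90 min RT. Antagonist mode: EC80 dopamine added after 180 s compound read.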
% is scaled to controls: 0 for no effect and ±100 for the full control effect.

Chain of D(1A) dopamine receptor (Homo sapiens) (P21728 whole entry, looked up): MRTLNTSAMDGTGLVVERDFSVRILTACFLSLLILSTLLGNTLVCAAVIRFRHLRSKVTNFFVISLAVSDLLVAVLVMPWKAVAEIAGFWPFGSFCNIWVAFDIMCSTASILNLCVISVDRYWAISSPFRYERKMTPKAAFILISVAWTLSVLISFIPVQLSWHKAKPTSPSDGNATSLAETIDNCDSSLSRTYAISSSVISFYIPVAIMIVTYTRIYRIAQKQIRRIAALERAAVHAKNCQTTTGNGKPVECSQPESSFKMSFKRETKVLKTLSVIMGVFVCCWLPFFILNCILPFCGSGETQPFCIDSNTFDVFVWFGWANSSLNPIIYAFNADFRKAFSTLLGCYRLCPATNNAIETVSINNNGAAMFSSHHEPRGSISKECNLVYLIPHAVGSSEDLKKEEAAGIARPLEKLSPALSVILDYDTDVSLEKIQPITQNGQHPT

Going from Cn1c(CC(=O)Nc2ccccc2)nnc1SCC(=O)c1ccccc1 to Cn1c(CNC(=O)c2ccccc2F)nnc1SCc1ccc(F)cc1, the activity change, negative = inhibition rises from -16.4% to 26.9%.

Compared with COc1ccc(CNC(=O)c2cc3cccc(OC)c3oc2=O)cc1, COc1ccc(CNC(=O)Cn2nnc(-c3ccc(S(C)(=O)=O)cc3)n2)cc1 is higher in activity change, negative = inhibition: -1.99% for the first, 15.1% for the second.

Going from O=C(CSc1ccc([N+](=O)[O-])cn1)Nc1ccc(N2CCOCC2)cc1 to O=C(CSc1nccc(=O)[nH]1)Nc1ccc(N2CCOCC2)c(Cl)c1, the activity change, negative = inhibition falls from 0.609% to -3.03%.

Compared with CCOC(=O)c1c(C)oc2ccc(N(C(=O)c3ccncc3)S(=O)(=O)c3ccc(CC)cc3)cc12, CCc1ccc(S(=O)(=O)Nc2cc3c(C(=O)OCc4ccccc4)c(C)oc3c3ccccc23)cc1 is higher in activity change, negative = inhibition: -12.9% for the first, 7.58% for the second.

First: Cc1nn(-c2ccccc2)c(C)c1NC(=O)COC(=O)c1cc(Cl)ccc1O
Second: Cc1nn(-c2ccccc2)c(C)c1NC(=O)CCl
The activity change, negative = inhibition of the first is lower: -7% for the first, -2.92% for the second.

Going from CCOC(=O)c1c(NC(=O)/C=C/c2ccc(OC)cc2)sc2c1CCC(C)C2 (configuration not stated) to CCCN(CCC)S(=O)(=O)c1ccc(C(=O)Nc2sc3c(c2C(=O)OC)CCN(CC)C3)cc1, the activity change, negative = inhibition rises from -4.93% to 27%.

Going from CCCCOC(=O)CSc1ncnc2sc3c(c12)CCC(C)C3 (configuration not stated) to CCOc1ccccc1CNC(=O)c1ccc(-n2c(C)cc3c2CCC(C)C3)cc1 (configuration not stated), the activity change, negative = inhibition rises from -2.54% to 6.61%.

First: Cc1ccc(C)c(S(=O)(=O)n2cnc3ccccc32)c1
Second: CCOc1ccccc1CNS(=O)(=O)c1cc(-c2cc(C)no2)ccc1C
The activity change, negative = inhibition of the first is lower: 1.78% for the first, 50.5% for the second.

Compared with COc1ccc(S(=O)(=O)N2CCN(C)CC2)c(C)c1, COc1ccc(S(=O)(=O)N2CCCC2)c(C)c1C is lower in activity change, negative = inhibition: -0.84% for the first, -24.6% for the second.

First: CCNS(=O)(=O)c1ccc(NC(=O)CSc2nc(-c3ccco3)cc(C(F)(F)F)n2)cc1
Second: COc1ccc(Cn2ccnc2SCC(=O)Nc2ccc3c(c2)OCO3)cc1
The activity change, negative = inhibition of the first is higher: 7% for the first, 3.36% for the second.

Compared with COc1ccccc1N1CCN(CCCNC(=O)c2cnn(-c3ccccc3Cl)c2C2CCN(C(=O)OC(C)(C)C)CC2)CC1, COc1ccccc1N1CCN(C(=O)C2CCN(S(=O)(=O)c3c(C)noc3/C=C/c3ccc(C)cc3)CC2)CC1 is higher in activity change, negative = inhibition: -8.92% for the first, 1.37% for the second.

Going from CCC(C(=O)Nc1cccc(Cl)c1C)n1nc(-c2ccc(C)cc2)ccc1=O (configuration not stated) to Cc1ccc(Cn2c(=O)n(-c3ccc(C)cc3)c(=O)c3c2c2cc(C)ccc2n3C)cc1, the activity change, negative = inhibition falls from 6.67% to -3.86%.

Going from COc1ccc(CCNC(=O)c2ccc(-n3c(C)cc4c3CCCC4)cc2)cc1OC to COc1ccc(CCNS(=O)(=O)c2cc(-c3cc(C)no3)ccc2C)cc1OC, the activity change, negative = inhibition rises from -15.3% to 9.26%.

Going from COc1ccccc1NC(=O)c1oc2ccccc2c1NC(=O)COc1ccccc1OC to CCc1ccccc1NC(=O)c1ccc2nc(CCc3ccccc3)oc2c1, the activity change, negative = inhibition rises from -10.7% to -9.13%.

Going from COc1cc(C)c(S(=O)(=O)N2CCOCC2)c(C)c1C to Cc1c(C)n(Cc2ccc(Cl)cc2)c2ccc(C(=O)NCCCN3CCOCC3)cc12, the activity change, negative = inhibition falls from -2.39% to -28%.

Compared with CC(=O)c1ccc(NC(=O)C2CC(=O)Nc3nc4ccccc4n32)cc1 (configuration not stated), CCOC(=O)c1ccc(NC(=O)C2CC(=O)Nc3nc4ccccc4n32)cc1 (configuration not stated) is higher in activity change, negative = inhibition: -16% for the first, 2.09% for the second.

First: CC(C)CNc1ncnc2c1cnn2Cc1ccc(Cl)cc1
Second: Cc1ccc(Cl)cc1-n1ncc2c(N3CCC(C(N)=O)CC3)ncnc21
The activity change, negative = inhibition of the first is higher: 3% for the first, -13.9% for the second.

First: CCN1CCN(c2ncnc3c2cnn3-c2ccc(C)c(C)c2)CC1
Second: CCc1nnc2c3ccccc3nc(N3CCN(c4ccc(C)cc4C)CC3)n12
The activity change, negative = inhibition of the first is higher: 0.119% for the first, -4.28% for the second.

Going from Cc1ccc(S(=O)(=O)c2nc(NCCCn3ccnc3)sc2Cl)cc1 to CC(=O)c1c(C)n(S(=O)(=O)c2ccc(Cl)cc2)c2ccc(NS(=O)(=O)c3ccc(Cl)cc3)cc12, the activity change, negative = inhibition falls from 8.73% to 0.214%.

First: CCN(CC)CCNC(=O)CN1N=C(c2ccc(OC)cc2)CCC1=O
Second: CCOC(=O)c1c(C)c(C(=O)NCCc2ccc(S(N)(=O)=O)cc2)c(C)n1CC
The activity change, negative = inhibition of the first is higher: 7.52% for the first, -3.79% for the second.

Compared with COC(=O)c1cc(NC(=O)c2sc3ccccc3c2Cl)cc(C(=O)OC)c1, COc1cc(C(=O)OCC(=O)NC(C)CCc2ccccc2)cc(OC)c1OC (configuration not stated) is lower in activity change, negative = inhibition: 5.62% for the first, 0.765% for the second.

Going from COc1cccc(NC(=O)N(Cc2cn(C)c3ccccc23)C2CCCCCC2)c1 to COc1cccc(NC(=O)C(=O)NCC(c2ccc3c(c2)OCO3)N2CCN(C)CC2)c1 (configuration not stated), the activity change, negative = inhibition rises from 17.7% to 27.8%.

Going from Cc1ccc(N(CC(=O)NCC(C)c2ccccc2)S(=O)(=O)N(C)C)cc1 (configuration not stated) to COc1ccc(NS(=O)(=O)c2cccc(C(=O)NCCc3ccc(S(N)(=O)=O)cc3)c2)cc1, the activity change, negative = inhibition falls from -3.48% to -10.4%.

First: O=C(C1CC1)N1CCc2cc(Br)cc(S(=O)(=O)N3CCN(c4ccccc4F)CC3)c21
Second: COc1ccc(N2CCN(C(=O)CSCc3nc(-c4ccccc4Cl)oc3C)CC2)cc1
The activity change, negative = inhibition of the first is higher: -2.36% for the first, -24.8% for the second.

Going from O=C(NCc1ccc(F)cc1)c1ccc(Cn2c(SCc3ccc(F)cc3)nc3cccnc32)cc1 to Cc1nn2c(=O)cc(COC(=O)CNC(=O)c3ccc(F)cc3)nc2s1, the activity change, negative = inhibition rises from -10.7% to -1.13%.

Going from CCCCN(C)c1nnc(NC(=O)Nc2ccc(Br)c(C)c2)s1 to CCCCN(CC)C(=O)c1ccc2c(c1)OCO2, the activity change, negative = inhibition falls from 13.7% to -2.46%.

Compared with N#C/C(=C\c1cccc(F)c1)c1nc(-c2cc3c(ccc4ccccc43)oc2=O)cs1, COc1cc(C2c3c(oc4ccccc4c3=O)C(=O)N2c2nc(C)c(C)s2)ccc1O (configuration not stated) is higher in activity change, negative = inhibition: -2.97% for the first, 6.01% for the second.

First: CCOc1ccc(NC(=O)c2cnn(-c3ccccc3)c2-n2cccc2)cc1
Second: COc1ccccc1NC(=O)c1sc2nc(C)c(C(=O)Nc3ccc(Cl)cc3)c(-c3ccc(Br)cc3)c2c1N
The activity change, negative = inhibition of the first is higher: -0.471% for the first, -7.07% for the second.

Going from CCCCOc1ccc(CSC(=N)N)cc1[N+](=O)[O-] to Cc1nc(SCc2ccc(F)cc2)c([N+](=O)[O-])[nH]1, the activity change, negative = inhibition falls from 25.1% to 8.5%.

First: COc1ccc(F)cc1S(=O)(=O)NCC(c1ccc2c(c1)OCO2)N1CCN(C)CC1 (configuration not stated)
Second: Cn1ccnc1SCC(=O)Nc1ccc2c(c1)OCCO2
The activity change, negative = inhibition of the first is lower: -2.95% for the first, 7.91% for the second.

Going from CCN(CC)CCC(c1cc(OC)c(OC)c(OC)c1)c1c(OC)cc(OC)c2c(-c3ccccc3)cc(=O)oc12 (configuration not stated) to COc1ccc(NC(=O)CCc2nnc3n(CC(C)C)c(=O)c4ccccc4n23)cc1OC, the activity change, negative = inhibition falls from 18.1% to 12%.

First: CCc1cccc(NC(=O)CSc2nccn2C)c1
Second: COC(=O)c1ccc(COc2cc([N+](=O)[O-])cc3cccnc23)cc1
The activity change, negative = inhibition of the first is higher: 6.16% for the first, -0.242% for the second.

Going from CCOc1cc(/C=N/O)ccc1OCc1ccccc1F to CCCc1ccc(OCc2ccc(C(=O)N/N=C/c3cccc([N+](=O)[O-])c3)o2)c(OC)c1, the activity change, negative = inhibition falls from 0.806% to -9.05%.

Going from CC1CCCN(S(=O)(=O)c2ccc3[nH]c(=O)cc(C(=O)NCCc4ccc(Cl)cc4)c3c2)C1 (configuration not stated) to COC(=O)c1c(C)[nH]c(C(=O)NCCc2ccc(S(N)(=O)=O)cc2)c1C, the activity change, negative = inhibition falls from 15.9% to 2.29%.

For Cc1cc(N2CCN(c3cccc(C(F)(F)F)c3)CC2)n2nc(-c3ccccc3)nc2n1, the activity change, negative = inhibition was 23.9%.

Cn1c(Cn2nnc3ccccc32)nnc1SCC(=O)c1ccccc1F was tested, and the activity change, negative = inhibition was -30.4% (active).
For O=C(CSc1ccc([N+](=O)[O-])cn1)Nc1ccc(N2CCOCC2)c(Cl)c1, the activity change, negative = inhibition was -35.4% (active).
In the case of C/C=C/c1ccc(OCC(=O)OCC(=O)Nc2c(C)nn(-c3ccccc3)c2C)c(OC)c1, the activity change, negative = inhibition was -92.1% (active).
With COc1ccc(S(=O)(=O)n2cnc3ccccc32)c(C)c1 the activity change, negative = inhibition was -34% (active).
For COc1ccc(S(=O)(=O)N2CCOCC2)c(C)c1C, the activity change, negative = inhibition was -50.9% (active).
Cc1nc(NC2=NC(C(=O)Nc3ccc(Cl)cc3)CC(=O)N2)nc2ccccc12 (configuration not stated) was tested, and the activity change, negative = inhibition was -50.2% (active).
For Cc1ccc(-n2ncc3c(NCCCn4ccnc4)ncnc32)cc1Cl, the activity change, negative = inhibition was -30.7% (active).
For CCN(CC)CCNc1ncnc2c1cnn2-c1cc(Cl)ccc1C, the activity change, negative = inhibition was -31% (active).
With COc1ccc(CNS(=O)(=O)c2cc(-c3cc(C)no3)ccc2C(C)C)cc1 the activity change, negative = inhibition was -31% (active).
In the case of c1ccc(C2CNCc3c2ccc2ccccc32)cc1 (configuration not stated), the activity change, negative = inhibition was -39.2% (active).
In the case of CCCCCOc1ccc(CSC2=NCCN2)cc1[N+](=O)[O-], the activity change, negative = inhibition was -42.1% (active).
CCN(CC)C(=O)CC(c1ccc2c(c1)OCO2)c1c(OC)cc(OC)c2c(-c3ccccc3)cc(=O)oc12 (configuration not stated) was tested, and the activity change, negative = inhibition was -44.6% (active).
For CCN(CC)CCC(c1ccc2c(c1)OCO2)c1c(OC)cc(OC)c2c(-c3ccccc3)cc(=O)oc12 (configuration not stated), the activity change, negative = inhibition was -32.2% (active).
In the case of Cc1ccc(Cl)cc1NC(=O)CSc1nccn1C, the activity change, negative = inhibition was -34.7% (active).
For COc1cc(/C=N/O)ccc1OCc1ccc([N+](=O)[O-])cc1, the activity change, negative = inhibition was -35.1% (active).
For COc1cc(C(=O)OCc2ccc([N+](=O)[O-])cc2)cc(OC)c1OC, the activity change, negative = inhibition was -36.8% (active).
With Cc1c(C)n(Cc2ccc(Cl)cc2)c2ccc(C(=O)NCCc3ccc(S(N)(=O)=O)cc3)cc12 the activity change, negative = inhibition was -36.4% (active).
With COc1ccc(C(=O)NCCc2ccc(S(N)(=O)=O)cc2)cc1OC the activity change, negative = inhibition was -31% (active).
